Screening results from PubChem BioAssay.
KDM5B inhibitor: blocks human KDM5B histone demethylase activity. Q9UGL1. KDM5B demethylase, FDH-coupled NADH fluorescence (FDH is formaldehyde dehydrogenase). Potency, µM (highest dose often 57.7 µM), usual class: inhibitors. actives 2.6% (n = 220,000). AID 1347165; active = well fitted inhibition curve with a large enough effect; also: nearly all actives have a fitted effect of over 70% in size
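Measured: NADH fluorescence change, 30 min, RT. System: KDM5BΔAP 200 nM final, H3K4me3 peptide, α-KG, Fe(II), ascorbate, NAD⁺ plus FDH, pH 7.5 HEPES. Compounds: titrated, 10 min pre-incubation with enzyme.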
A number is an active result; – = inactive. This excerpt belongs to a sample that is enriched for hits.

SMILES	KDM5B inhibitor
CC(Sc1n[nH]c(-c2ccccc2)n1)C(=O)Nc1cccc(C(F)(F)F)c1 (stereo not given)	–
CCOc1ccc(C(=O)NC2CCCN(c3cc(-c4ccc(OC)cc4)[nH]n3)C2)cc1 (stereo not given)	–
CCCn1cc2c3c(cccc31)CN(C(=O)COc1ccccc1)CC2	32µM
C/C(=N\Nc1ccc(Br)cc1)c1ccc([N+](=O)[O-])cc1	–
CN(Cc1ccccc1)C(=O)C[C@@H]1c2nc(NC(=O)c3ccc(F)cc3)sc2C[C@@H]2[C@](C)(CO)[C@H](O)CC[C@]21C	35µM
Cc1ccc(C(=O)NCCCn2ccnc2)cc1C	–
C/C=C/C=C(\NC(=O)c1cccc(C)c1)C(=O)O	–
CN(Cc1cccn1C)C(=O)c1ccc(F)cc1	–
Cc1cc(I)ccc1NC1CCOC1=O (stereo not given)	–
O=C(Nc1cccc(F)c1)Nc1ccc(=O)n2c1[C@@H]1C[C@@H](CN(C(=O)COc3ccccc3)C1)C2	–
COC(=O)COc1ccc(C(=O)N[C@@H]2CN(C(=O)Nc3ccc(F)cc3)CCC[C@H]2O)cc1	–
Cc1cc(C(=O)N2CC(Oc3ccc(-c4nc(-c5ccccc5)no4)cc3)C2)nn1C	–
Cc1ccc(OC(C)C(=O)N2CCN(c3ccccn3)CC2)cc1 (stereo not given)	–
Cc1ccc(C)c(NC(=O)Cn2ccn(-c3cccc(Cl)c3)c(=O)c2=O)c1	–
CCCCn1c(=O)n(CC(=O)Nc2cccc(Cl)c2)c(=O)c2c1ncn2CCC(C)C	–
O=C(NCc1ccccc1)c1ccnc(-c2nnc3ccc(N4CCOCC4)nn23)c1	–
O=C(NCC1Cn2cccc2C(=O)N1Cc1ccccc1)c1cn[nH]c1-c1ccccc1 (stereo not given)	–
Cn1cnc2c1c(=O)n(CC(=O)NCC1(c3ccccc3)CC1)c(=O)n2C	–
O=C(CCc1nc(CSc2nc3ccccc3o2)no1)Nc1ccc2ccccc2c1	–
O=C(NC1CCCN(c2cc(-c3ccc(F)cc3)[nH]n2)C1)c1ccc(F)cc1Cl (stereo not given)	–
CNC(=O)c1cc(-c2ccc(OC)c(OC)c2)cc2c1OCCN2Cc1cccnc1	32µM
COc1ccc(F)cc1-c1ncc2c(n1)OCCN(c1cccc(C(F)(F)F)c1)C2=O	40µM
COCCn1c(-n2nc(C)cc2C)nc2c1c(=O)n(Cc1ccccc1)c(=O)n2C	–
Cc1cccc(C(=O)NC(Nc2ccc3ccccc3c2)C(Cl)(Cl)Cl)c1 (stereo not given)	–
Cc1noc(C)c1C(=O)N1Cc2ccccc2CC2(CCN(C)C2)C1 (stereo not given)	–
SMILES	KDM5B inhibitor
CC1(C)[C@H]2CC[C@@H](CNC(=O)c3cccc4[nH]ccc34)[C@@H]1C2	32µM
COc1ccc2[nH]c3c(c2c1)CCNC31CCN(C(=O)C(C)(C)C)CC1	25µM
Cn1cc(C(=O)N2CC(Oc3ccc(-c4nc(-c5ccccc5)no4)cc3)C2)cn1	–
O=C(Cc1c[nH]c2ncc(-c3cccnc3)cc12)NCc1ccccc1	–
N#Cc1ccc(NN)c([N+](=O)[O-])c1	–
O=C(CCc1nc2ccccc2[nH]c1=O)N1CCN(CCn2cncn2)CC1	17.8µM
O=C(Cc1c[nH]c2ccccc12)OCc1c(Cl)cccc1Cl	–
COc1ccc(OC)c(Nc2ncncc2-c2nc(-c3ccccc3)no2)c1	–
O=C(N1CCN(Cc2ccccc2)CC1)C(F)(F)C(F)(F)C(F)(F)C(F)(F)F	–
Cc1noc(-c2ccc(OC3CN(C(=O)c4cccc5[nH]ccc45)C3)cc2)n1	28µM
CC(=O)N1CCN(C(=O)C2(C)CCc3cnc(Nc4ccccc4)nc32)CC1 (stereo not given)	–
CCc1nnc2sc(-c3ccc(C)c(NC(=O)c4ccc(Br)o4)c3)nn12	–
CCCC(=O)Nc1ccc(-c2nc(NC(C)(C)C)sc2C)cc1	–
CCOc1cc(C(=O)Nc2ccc(OC)cc2)nc2ccc(Cl)cc12	–
C[C@]1(CO)[C@H]2Cc3sc(NC(=O)c4ccc(F)cc4)nc3[C@@H](CC(=O)NC3CC3)[C@]2(C)CC[C@H]1O	–
CNC(=O)NC(=O)CN(C)Cc1ccc(C(C)C)cc1	–
Cc1ccc(CNC(=O)c2ccccn2)s1	–
COCCn1c(C)nnc1-c1cc(-c2ccc(OC)c(OC)c2)ccn1	32µM
CC(C)c1nnc2ccc(SCC(=O)O)nn12	–
O=C(Cn1nc2c(cc1=O)CCCCC2)Nc1ccc(F)cc1	–
O=C(NCc1ccccc1)c1nc(-c2cccc3[nH]ccc23)no1	–
Cc1ccc2oc(C(=O)Nc3ccc(S(N)(=O)=O)cc3)cc(=O)c2c1	–
COCC(C)Nc1ncnc2c1c(-c1ccccc1)cn2-c1cccc(C(F)(F)F)c1 (stereo not given)	–
CC1=C(C(=O)N2CCOCC2)C(c2cccc(F)c2)NC(=O)N1Cc1ccccc1 (stereo not given)	–
CCOC(=O)c1nnn(C(CC)C(=O)Nc2cccc(OC)c2)c1C(=O)OCC (stereo not given)	–
SMILES	KDM5B inhibitor
CCC(C)NC(=O)Cn1nc(C)c2sc(-c3ccccc3)nc2c1=O (stereo not given)	8.91µM
Cc1ccc(C)c(NC(=O)c2nn(Cc3ccccc3)c(=O)c3ccccc23)c1	–
O=C(Nc1ccnn1Cc1ccccc1Cl)c1n[nH]c(=O)c2ccccc12	–
CN(CC(=O)NC(C)(C)C)C(=O)c1cc2ccccc2oc1=O	–
CCN(CC)c1ccc(Nc2nc(-c3sc(NC(=O)c4ccccc4)nc3C)cs2)cc1	–
CCc1ccc(NC(=O)c2c(CC)noc2C)cc1	–
Cc1cc(C)n2nc(C(=O)NCC3COc4ccccc4C3)cc2n1 (stereo not given)	22µM
CCC(=O)N1CCc2c(sc3ncnc(NCc4ccccn4)c23)C1	28µM
CC(C)NC(=O)N[C@H]1CCN2C(=O)c3cc(Br)ccc3NC(=O)[C@@H]2C1	–
Cn1ncc2c(C(=O)NCc3ccc(F)cc3)cc(-c3ccc(Cl)nc3)nc21	79.4µM
N#Cc1ccccc1CN1CCSc2ccccc21	–
COc1ccc2c(C)c(CC(=O)NCCc3ccc(F)cc3)c(=O)oc2c1	–
O=C(C1CCCCC1)N1CCCC2(COc3ccccc3[S+](=O)([O-])N2)C1 (stereo not given)	–
C[C@@H](c1ccccc1)N1C(=O)[C@@H]2CN(C(=O)c3ccc(N(C)C)cc3)CCN2C1=O	–
O=C1Nc2ccccc2CN(Cc2ccc(C(F)(F)F)cc2)C12CCNCC2	50µM
CCCCN1C(SCC(=O)OCC)=NS(=O)(=O)c2ccccc21	–
Cn1cc(CC(=O)N2CCCc3ncc(C(=O)NCCc4ccccn4)cc32)c2ccccc21	–
COCCNC(=O)c1ccc2c(c1)N(C)C(CC(=O)Nc1ccccc1)CO2 (stereo not given)	32µM
CCCOc1c(Cl)cc(C2C3=C(CCCC3=O)OC3=C2C(=O)CCC3)cc1OCC	–
CC(C)OC(=O)c1ccn[nH]1	–
CCOc1ccc(NC(=O)N2CCc3c(c4ccccc4n3C)C2)cc1	25.1µM
COc1ccc(CNC(=O)c2ccc3c(c2)NC(=O)CS3)cc1	–
CCC(CC)C(=O)Nc1nn2c(CC(C)C)nnc2s1	–
CCOCCCNCc1ccc(C(=O)O)cc1	–
Cn1cc(-c2cc3n(n2)CCCN3C(=O)CCC(=O)NCCCN2CCCC2)c2ccccc21	–
COc1nccnc1NC1CCN(C(=O)c2ccco2)CC1	25.1µM
